20 molecules from PubChem BioAssay (EPA / NIEHS) can be followed below.

Activity calls are given as the source filed them. How the source made its calls: active means hit-call score of the fitted dose curve at least 0.9, where 1 is the maximum; inactive means score below 0.9.

The target in assay [1] is Nuclear respiratory factor 1 (Homo sapiens) (UniProt Q16656). The experiment in a line: ATG_NRF1_CIS: Attagene CIS-FACTORIAL HepG2 Assay for human Nuclear Respiratory Factor 1 (NRF1) Orphan Gene (AID 2282987). The conditions noted are these: HepG2 NRF1 cis-element reporter, Attagene multiplex; actives raise or lower the signal. In outline: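 Transcriptional reporter readout, one component of a 52-endpoint multiplexed HepG2 panel. Exposure 24 h; mRNA detected via RT-PCR and fluorescent capillary electrophoresis; fitting in both directions against DMSO.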

The target in assay [2] is Myc proto-oncogene protein (Homo sapiens) (UniProt P01106). The assay is described as follows: ATG_Myc_CIS: Attagene CIS-FACTORIAL HepG2 Assay for human Myelocytomatosis (Myc) Proto-Oncogene Transcription Factor (AID 2282990). The conditions noted are these: HepG2, Attagene cis-reporter transcription factor activity; actives raise or lower the signal. In outline: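 Read-out: fluorescent reporter mRNA fragments resolved by capillary electrophoresis after RT-PCR. Human HepG2 liver cells carried transfected cis-element reporter units and were dosed for 24 h. Gain or loss of signal fitted relative to DMSO baseline.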

Assay [3] can be described thus: ATG_NF_kB_CIS: Attagene CIS-FACTORIAL HepG2 Assay for human Nuclear Factor Kappa B (NF-kB) (AID 2282991). The conditions noted are these: HepG2 Attagene cis-factorial NF-kB reporter mRNA; actives raise or lower the signal. In outline:
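HepG2, transient multi-reporter transfection, cis promoter elements (endogenous TFs). 24 h exposure. Total RNA → RT → PCR → 6-FAM label → HpaI → CE. Gain/loss vs DMSO.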

Assay [4] in a line: ATG_NRF2_ARE_CIS: Attagene CIS-FACTORIAL HepG2 Assay for human Nuclear Factor Erythroid 2 Related Factor 2 (NFR2) response to Antioxidant Response Elements (ARE) (AID 2282992).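 On AC50: reporter mRNA level measured by RT-PCR and capillary electrophoresis fluorescence.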 The conditions noted are these: HepG2 Attagene ARE/NRF2 reporter, transcription factor activity; actives raise or lower the signal. Put shortly: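 Transient MRTU transfection of HepG2; 24 h compound exposure; TriZol RNA, RT with oligo(dT), PCR, 6-FAM primer extension, HpaI cut, CE. Bidirectional fit vs DMSO.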

Assay [5] is described as follows: ATG_Oct_MLP_CIS: Attagene CIS-FACTORIAL HepG2 Assay for human Octamer-Binding Transcription Factor (Oct) (AID 2282993). The conditions noted are these: HepG2 Attagene cis-factorial Oct reporter, mRNA; actives raise or lower the signal. In outline:
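After 24 h compound exposure, transfected HepG2 cells were lysed for total RNA; reporter-specific cDNA was PCR-amplified, fluorescently labelled and sized by capillary electrophoresis. Bidirectional curve fitting used DMSO as baseline.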

Assay [6] concerns the target Cellular tumor antigen p53 (Homo sapiens) (UniProt P04637). The experiment in a line: ATG_p53_CIS: Attagene CIS-FACTORIAL HepG2 Assay for human p53 Transcription Factor (AID 2282994). The conditions noted are these: HepG2 p53 cis-element reporter, Attagene mRNA; actives raise or lower the signal. Put shortly: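 HepG2, transient MRTU transfection (cis promoter elements, endogenous TFs); 24 h dosing; RNA isolation, RT-PCR, 6-FAM primer extension, HpaI digest, CE fluorescence; bidirectional fit vs DMSO.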

Assay [7] can be described thus: BSK_3C_TissueFactor: BioMAP Diversity Plus: 3C Assay for Tissue Factor Biomarker Activity (AID 2282997). The conditions noted are these: BioMAP 3C HUVEC, tissue factor biomarker readout; actives raise or lower the signal. Put shortly: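 Dosing of human umbilical vein endothelial cells preceded a 24 h incubation. Tissue Factor was then read by ELISA, with increases and decreases both scored relative to DMSO controls.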

A short description of assay [8]: BSK_3C_uPAR: BioMAP Diversity Plus: 3C Assay for Urokinase-type plasminogen activator receptor (uPAR) Biomarker Activity (AID 2282998). The conditions noted are these: BioMAP 3C HUVEC, uPAR biomarker ELISA; actives raise or lower the signal. Put shortly:
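Values derive from bidirectional curve fitting relative to DMSO, which served as baseline of activity. uPAR was measured by ELISA in human umbilical vein endothelial primary cultures 24 h after compound addition.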
On the technique in general: In an ELISA, binding on a coated surface is turned into a signal by an enzyme label.

Assay [9] is described as follows: BSK_3C_VCAM1: BioMAP Diversity Plus: 3C Assay for Vascular cell adhesion molecule 1 (VCAM1) Biomarker Activity (AID 2282999). The conditions noted are these: BioMAP 3C HUVEC, VCAM1 ELISA, cytokine-stimulated; actives raise or lower the signal. In outline:
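Human umbilical vein endothelial cells (3C system), biomarker read by ELISA 24 h after dosing; bidirectional fit against DMSO baseline. Cytotoxicity tracked by SRB total-protein staining in parallel cultures at biomarker time.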

Sequence of Myc proto-oncogene protein (Homo sapiens) (P01106 whole entry, looked up, the tested form may be a part): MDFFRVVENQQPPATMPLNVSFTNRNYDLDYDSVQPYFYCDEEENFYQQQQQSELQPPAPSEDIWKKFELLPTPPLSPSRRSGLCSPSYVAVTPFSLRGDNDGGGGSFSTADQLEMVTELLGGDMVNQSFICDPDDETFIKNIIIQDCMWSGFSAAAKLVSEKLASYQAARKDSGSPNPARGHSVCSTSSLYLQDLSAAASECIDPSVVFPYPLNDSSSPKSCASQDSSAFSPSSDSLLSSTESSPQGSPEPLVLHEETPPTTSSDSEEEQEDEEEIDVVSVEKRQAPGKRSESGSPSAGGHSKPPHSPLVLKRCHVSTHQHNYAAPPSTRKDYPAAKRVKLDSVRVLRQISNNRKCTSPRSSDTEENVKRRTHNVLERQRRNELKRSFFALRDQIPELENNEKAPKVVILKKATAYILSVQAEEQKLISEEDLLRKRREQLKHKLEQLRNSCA
Sequence of Cellular tumor antigen p53 (Homo sapiens) (P04637 whole entry, looked up): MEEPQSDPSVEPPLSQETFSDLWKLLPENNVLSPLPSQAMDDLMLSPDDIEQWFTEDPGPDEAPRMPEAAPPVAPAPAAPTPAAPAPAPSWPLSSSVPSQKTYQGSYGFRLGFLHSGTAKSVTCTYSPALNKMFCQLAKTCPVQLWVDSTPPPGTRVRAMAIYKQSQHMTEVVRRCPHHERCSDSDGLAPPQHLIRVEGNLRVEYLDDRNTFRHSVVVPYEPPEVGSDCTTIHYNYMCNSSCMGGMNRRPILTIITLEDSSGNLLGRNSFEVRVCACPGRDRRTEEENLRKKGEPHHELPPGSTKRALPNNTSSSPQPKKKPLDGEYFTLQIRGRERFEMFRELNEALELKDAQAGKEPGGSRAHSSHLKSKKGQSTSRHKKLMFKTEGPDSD
Sequence of Nuclear respiratory factor 1 (Homo sapiens) (Q16656 whole entry, looked up): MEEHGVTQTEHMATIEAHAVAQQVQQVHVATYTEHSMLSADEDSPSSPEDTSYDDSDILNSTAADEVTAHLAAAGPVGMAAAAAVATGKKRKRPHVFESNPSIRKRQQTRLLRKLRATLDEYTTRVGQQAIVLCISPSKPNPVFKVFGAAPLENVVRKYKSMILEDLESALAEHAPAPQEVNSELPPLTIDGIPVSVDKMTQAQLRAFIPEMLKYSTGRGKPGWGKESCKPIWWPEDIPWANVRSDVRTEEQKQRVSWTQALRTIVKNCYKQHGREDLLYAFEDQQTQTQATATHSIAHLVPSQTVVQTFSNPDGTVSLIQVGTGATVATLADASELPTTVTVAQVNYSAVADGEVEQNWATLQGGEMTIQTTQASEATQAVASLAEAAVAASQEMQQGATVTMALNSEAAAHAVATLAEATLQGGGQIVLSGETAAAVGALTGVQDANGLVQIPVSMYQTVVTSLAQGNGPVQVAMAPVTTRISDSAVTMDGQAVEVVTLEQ

In general, AC50 refers to the concentration giving half of the maximal activity seen. On to `CCC1(C)C(=O)N(Cl)C(=O)N1Cl` (configuration not stated), for which the call in [1], in [2], in assay [3], in assay [6], in assay [7] and in [8] was inactive. For the same molecule, the outcome in assay [9] was inactive. Also, the AC50 in assay [4] was 27.1 µM (active); in assay [5], 27.4 µM (active).

As to `CCCCCCCCCCCC(=O)OCC`, the call in assay [1], in assay [2], in assay [3], in assay [5] and in assay [6] was inactive.

`CC(C)=NNC(N)=S`: the outcome in assay [1], in assay [2], in assay [3], in assay [4], in assay [5] and in [6] was inactive.

Regarding `CC1(C)CC(O)CC(C)(C)N1[O]`, the call in assay [1], in assay [2], in assay [5], in [7], in [8] and in assay [9] was inactive. The AC50 in assay [4] is 26.6 µM (active).

For the molecule `CC=C(C)C=CC=C(C)C`, the outcome in [1], in [2], in [3], in assay [5], in assay [6] and in assay [8] was inactive. Further, the AC50 in assay [4] was 26.8 µM (active); in assay [7], 20 µM (active); in [9], 18.6 µM (active).

For `C/C=C/C=C/CCCCCCCO`, the call in assay [1], in [2], in [5] and in assay [6] was inactive. Further, the half-maximal activity concentration (AC50) in assay [4] was 45.6 µM (active).

`C=CCCCCCCCCO`: the result in assay [1], in [2], in [4], in assay [5] and in assay [6] was inactive.

`CC(C)(CO)COC(=O)C(C)(C)CO`: the molecule was classed as inactive in assay [1], in [2], in [3], in assay [4], in assay [5] and in assay [6].

As for `CCCCCCCC(=O)OCC`, the molecule was classed as inactive in assay [1], in assay [2], in [3], in assay [4], in assay [5] and in assay [6].

On to `CCOC(=O)C1=NOC(c2ccccc2)(c2ccccc2)C1`, for which the molecule was classed as inactive in assay [1], in assay [2], in assay [5], in assay [6], in assay [7] and in assay [8]. For the same molecule, in [9], the result was inactive. Besides, the AC50 in [4] is 65.1 µM (active).

On to `C=C(C)C(=O)OCC(O)COc1ccc(C(C)(C)c2ccc(OCC(O)COC(=O)C(=C)C)cc2)cc1` (configuration not stated), for which the AC50 in assay [1] is 130 µM (active); in assay [4], 26.5 µM (active); in [5], 17.8 µM (active). Besides, the result in assay [2], in [3] and in assay [6] was inactive.

In the case of `Nc1nc(N)nc(-c2ccccc2)n1`, the molecule was called inactive in [1], in assay [2], in assay [3], in assay [5], in assay [8] and in [9].

On to `[Cl][Sc]([Cl])[Cl]`, for which the molecule was called inactive in assay [1], in [2], in [4], in assay [5] and in assay [6].

`CC(=O)OCCc1ccccc1`: the molecule was called inactive in assay [1], in assay [2], in assay [4], in assay [5] and in assay [6].

`CC1(C)[C@@H]2CC[C@@]1(C)C(=O)C2`: the result in assay [1], in [2], in [3], in assay [5] and in assay [6] was inactive.

`CC(C)c1ccc(O)c(C(C)C)c1`: the call in [1], in [2], in [3], in assay [5] and in assay [6] was inactive. Further, the AC50 in assay [4] was 24.6 µM (active).

For `O=C(O)c1ccc2c(c1)C(=O)OC2=O`, the molecule was classed as inactive in assay [1], in assay [2], in assay [3], in assay [4], in assay [5] and in assay [6].

`CC12CCC(CC1)C(C)(C)O2`: the result in [1], in [2], in assay [5] and in [6] was inactive.

For the molecule `CCCCCCCCCCCC(C)=O`, the AC50 in assay [1] is 158 µM (active); in assay [4], 75.2 µM (active); in assay [6], 147 µM (active); in assay [8], 34.5 µM (active); in [9] it was 29.8 µM (active). The molecule was classed as inactive in assay [2] and in assay [5].

Turning to `CC(=O)OC1CCCCC1C(C)(C)C` (configuration not stated), the outcome in [1], in assay [2], in assay [3], in [4], in assay [5] and in assay [6] was inactive.
